Experimental data taken from PubChem BioAssay (NCI).
Compounds without any hit were thinned out: in the full panel of roughly 83,000, 20% have a hit.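 Values shown are percent growth following 48 h exposure of cells in 96-well plates to a single concentration of compound; below 10 was considered active.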 Calls of active or inactive are those of the source.

System: MDA-MB-231 breast
Assay: NCI-60 one-dose screen, 48 h (100 = growth as untreated, 0 = no growth, -100 = all killed)
Conditions: 10 µM unless noted

Structure (SMILES)	growth
O=C(COc1cccc(/C=C2\COc3ccc(Cl)cc3C2=O)c1)c1ccc(Cl)cc1	67.8% (inactive)
Cc1cc(Nc2ccc(C)c(Cl)c2)n2nc(C(F)(F)F)nc2n1	2.77% (active)
CN(C)c1ccc(NC(=O)c2ccc(/C=C/C(=O)c3ncc[nH]3)cc2)cc1	71.8% (inactive)
O=[N+]([O-])c1ccccc1/C=N\NC(=S)N/N=C/c1ccccc1[N+](=O)[O-]	83% (inactive)
O=C(Oc1cccnc1)c1ccsc1Nc1ccnc(C(F)(F)F)c1	63.2% (inactive)
OC(c1cc2cc(Cl)c(Cl)cc2c2cc(C(F)(F)F)ccc12)C1CCCCN1 (stereo unspecified)	-71.3% (active)
COc1ccc(-c2cc(-c3ccc(Nc4ccnc5cc(Cl)ccc45)cc3)nc(N3CCOCC3)n2)cc1	52.4% (inactive)
C=C1C(=O)O[C@H]2[C@H]1CC/C(COC(=O)NCCc1ccc(OC)c(OC)c1)=C\CC[C@@]1(C)O[C@@H]21	58% (inactive)
O=[N+]([O-])c1ccc2c(c1)Cc1cc(F)ccc1-2	112% (inactive)
CN1CCN(c2nc(NCCCNc3ccnc4cc(Cl)ccc34)c3ccccc3n2)CC1	-8.42% (active)
Clc1ccc2c(NCCCCNc3nc(N4CCCCC4)nc4ccccc34)ccnc2c1	-51.3% (active)
NC(=NC1C2CC3CC(C2)CC1C3)Nc1ccc(I)cc1 (stereo unspecified)	41.8% (inactive)
CCOc1nc(-c2ccccc2)cc2c(O)c(C(=O)O)[nH]c(=O)c12	104% (inactive)
COc1ccc(Nc2cc(C)nc(N3CCN(c4ccnc5cc(Cl)ccc45)CC3)n2)cc1	17.7% (inactive)
Cc1cc(N2CCN(c3ccnc4cc(Cl)ccc34)CC2)nc(N2CCOCC2)n1	64.1% (inactive)
N#Cc1c(N)n(CCNC(=O)c2ccccc2)c2nc3ccccc3nc12	112% (inactive)
COc1ccc(CN2c3ccccc3Sc3ccccc32)c(C(F)(F)F)c1	40.6% (inactive)
CCc1c(Nc2ccccc2C)nc(N)[nH]c1=O	114% (inactive)
CC(=O)c1cc2c(N)c(C(=O)Nc3ccccc3)sc2nc1C	85.1% (inactive)

Structure (SMILES)	growth
CCCCC/C(C=C(C#N)C#N)=C/c1ccccc1	77.7% (inactive)
OCCNc1nccc(N2CCN(c3ccnc4cc(Cl)ccc34)CC2)n1	54.9% (inactive)
Cc1cc(N2CCSCC2)nc(NC2CCCC(Nc3ccnc4cc(Cl)ccc34)C2)n1 (stereo unspecified)	-75.7% (active)
COc1ccc(Nc2c3c4c(cccc4[nH]c2=O)C(=O)c2ccccc2-3)cc1	-20.5% (active)
O=C1/C(=C/c2ccccc2O)N=C2SCCCN12	78.8% (inactive)
COc1cc2c(cc1O)CC[C@@H]1[C@@H]2CC[C@]2(C)[C@@H](OCCCN(C)C)CC[C@@H]12	-70.2% (active)
O=C(Cn1cccc(Nc2ccccc2)c1=O)Nc1ccccc1	108% (inactive)
Cc1cc(N2CCN(c3ccnc4cc(Cl)ccc34)CC2)nc(NC2CCCCC2)n1	-3.08% (active)
CSc1ccc(SC2c3ccc(C)cc3Oc3nc(N)c(C#N)c(N)c32)cc1 (stereo unspecified)	-90.5% (active)
O=c1ccccc(-c2ccc(-c3ccco3)cc2)c1O	40.2% (inactive)
O=C(COc1ccc(/C=C2\CSc3ccccc3C2=O)cc1)Nc1nccs1	95.6% (inactive)
CN(C)CCCNc1c2ccccc2nc2ccccc12	85.2% (inactive)
O=C(Cc1ccc(/C=C/C(=O)c2ncc[nH]2)cc1)Nc1ccccc1	70.7% (inactive)
CC/C=C\C/C=C\C[C@H]1C/C=C2/C(=O)C=C[C@@H]2C/C=C\CCC(=O)O1	19.3% (inactive)
COc1cccc(-c2nc(SCC(=O)Nc3ccc(C(=O)/C=C/c4ccc(OC)c(OC)c4)cc3)[nH]c(=O)c2C#N)c1	67.6% (inactive)
Cc1cc(N2CCN(C)CC2)nc(NC2CCCC(Nc3ccnc4cc(Cl)ccc34)C2)n1 (stereo unspecified)	-76.4% (active)
Clc1ccc2nc3nc4ccc[nH]c4cc3c2c1	99.6% (inactive)
COc1ccc2c(c1)C(=O)/C(=C/c1ccccn1)CC2	69.4% (inactive)
COc1ccc(C2Nc3c(c(C(C)(C)C)nn3-c3ccccc3)C(=O)CS2)cc1 (stereo unspecified)	94.2% (inactive)

System: RXF 393 renal
Assay: as above
Conditions: 10 µM unless noted

Structure (SMILES)	growth
Cc1cc(Nc2ccc(C)c(Cl)c2)n2nc(C(F)(F)F)nc2n1	-9.51% (active)
CN(C)c1ccc(NC(=O)c2ccc(/C=C/C(=O)c3ncc[nH]3)cc2)cc1	67.4% (inactive)
O=[N+]([O-])c1ccccc1/C=N\NC(=S)N/N=C/c1ccccc1[N+](=O)[O-]	76.3% (inactive)
O=C(Oc1cccnc1)c1ccsc1Nc1ccnc(C(F)(F)F)c1	105% (inactive)
OC(c1cc2cc(Cl)c(Cl)cc2c2cc(C(F)(F)F)ccc12)C1CCCCN1 (stereo unspecified)	-96.2% (active)
COc1ccc(-c2cc(-c3ccc(Nc4ccnc5cc(Cl)ccc45)cc3)nc(N3CCOCC3)n2)cc1	34.9% (inactive)
C=C1C(=O)O[C@H]2[C@H]1CC/C(COC(=O)NCCc1ccc(OC)c(OC)c1)=C\CC[C@@]1(C)O[C@@H]21	34.7% (inactive)
O=[N+]([O-])c1ccc2c(c1)Cc1cc(F)ccc1-2	103% (inactive)
CN1CCN(c2nc(NCCCNc3ccnc4cc(Cl)ccc34)c3ccccc3n2)CC1	43.3% (inactive)
Clc1ccc2c(NCCCCNc3nc(N4CCCCC4)nc4ccccc34)ccnc2c1	-62.8% (active)
NC(=NC1C2CC3CC(C2)CC1C3)Nc1ccc(I)cc1 (stereo unspecified)	85.8% (inactive)
CCOc1nc(-c2ccccc2)cc2c(O)c(C(=O)O)[nH]c(=O)c12	-10.5% (active)
COc1ccc(Nc2cc(C)nc(N3CCN(c4ccnc5cc(Cl)ccc45)CC3)n2)cc1	51.4% (inactive)
Cc1cc(N2CCN(c3ccnc4cc(Cl)ccc34)CC2)nc(N2CCOCC2)n1	80.6% (inactive)
COc1ccc(CN2c3ccccc3Sc3ccccc32)c(C(F)(F)F)c1	-9.74% (active)
CCc1c(Nc2ccccc2C)nc(N)[nH]c1=O	112% (inactive)
CC(=O)c1cc2c(N)c(C(=O)Nc3ccccc3)sc2nc1C	85.1% (inactive)

Structure (SMILES)	growth
OCCNc1nccc(N2CCN(c3ccnc4cc(Cl)ccc34)CC2)n1	77.1% (inactive)
Cc1cc(N2CCSCC2)nc(NC2CCCC(Nc3ccnc4cc(Cl)ccc34)C2)n1 (stereo unspecified)	-73.7% (active)
O=C1/C(=C/c2ccccc2O)N=C2SCCCN12	112% (inactive)
COc1cc2c(cc1O)CC[C@@H]1[C@@H]2CC[C@]2(C)[C@@H](OCCCN(C)C)CC[C@@H]12	-88.3% (active)
O=C(Cn1cccc(Nc2ccccc2)c1=O)Nc1ccccc1	100% (inactive)
Cc1cc(N2CCN(c3ccnc4cc(Cl)ccc34)CC2)nc(NC2CCCCC2)n1	48.8% (inactive)
CSc1ccc(SC2c3ccc(C)cc3Oc3nc(N)c(C#N)c(N)c32)cc1 (stereo unspecified)	-70.2% (active)
O=c1ccccc(-c2ccc(-c3ccco3)cc2)c1O	43.9% (inactive)
CN(C)CCCNc1c2ccccc2nc2ccccc12	56.4% (inactive)
O=C(Cc1ccc(/C=C/C(=O)c2ncc[nH]2)cc1)Nc1ccccc1	42.9% (inactive)
CC/C=C\C/C=C\C[C@H]1C/C=C2/C(=O)C=C[C@@H]2C/C=C\CCC(=O)O1	-71.3% (active)
COc1cccc(-c2nc(SCC(=O)Nc3ccc(C(=O)/C=C/c4ccc(OC)c(OC)c4)cc3)[nH]c(=O)c2C#N)c1	85.2% (inactive)
Cc1cc(N2CCN(C)CC2)nc(NC2CCCC(Nc3ccnc4cc(Cl)ccc34)C2)n1 (stereo unspecified)	-62.2% (active)
Clc1ccc2nc3nc4ccc[nH]c4cc3c2c1	116% (inactive)
COc1ccc2c(c1)C(=O)/C(=C/c1ccccn1)CC2	83% (inactive)
COc1ccc(C2Nc3c(c(C(C)(C)C)nn3-c3ccccc3)C(=O)CS2)cc1 (stereo unspecified)	103% (inactive)
